In PubChem BioAssay:

Each compound was assayed against NADPH oxidase 2 (Homo sapiens) (UniProt P04839) (assay: NOX2-dependent H2O2 signal modulators, primary screen, NOX inhibitor project, cell-based, HEK293-NOX2, PMA-stimulated, Amplex Red fluorescence (AID 1159; further: test concentration not given here)). Conditions: 45 min, higher = more signal, called active from +8 up or from −8 down.
Sequence of NADPH oxidase 2 (Homo sapiens) (P04839 whole entry, looked up): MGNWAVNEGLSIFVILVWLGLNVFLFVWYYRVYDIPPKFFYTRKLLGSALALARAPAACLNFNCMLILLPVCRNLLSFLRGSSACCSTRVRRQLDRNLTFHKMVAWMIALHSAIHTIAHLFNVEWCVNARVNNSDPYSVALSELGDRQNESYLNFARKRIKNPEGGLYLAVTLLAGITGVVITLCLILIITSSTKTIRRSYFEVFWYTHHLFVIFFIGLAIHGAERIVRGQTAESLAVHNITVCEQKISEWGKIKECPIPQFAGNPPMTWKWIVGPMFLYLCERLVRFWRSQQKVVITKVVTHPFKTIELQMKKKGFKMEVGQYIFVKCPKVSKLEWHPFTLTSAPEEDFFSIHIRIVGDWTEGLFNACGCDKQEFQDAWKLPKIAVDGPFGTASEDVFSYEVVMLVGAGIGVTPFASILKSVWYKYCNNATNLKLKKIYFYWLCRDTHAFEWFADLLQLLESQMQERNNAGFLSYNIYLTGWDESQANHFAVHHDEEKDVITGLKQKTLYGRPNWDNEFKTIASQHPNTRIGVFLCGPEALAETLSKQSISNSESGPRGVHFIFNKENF

z-score, inactive:
C[n+]1ccc(-c2ccc(CO)cc2)cc1 -0.225
CC(C)=CCCC(C)=CCON=C1C[C@@H](O)[C@@H](O)[C@@H]2[C@@H]3C(=O)N(c4cccc(Oc5ccccc5)c4)C(=O)[C@@H]3CC[C@@H]12 -1.33
CO[C@@H]1COC(=O)[C@H](CCSC)NC(=O)CC=C[C@@H](C)COC(=O)[C@H](C)NC(=O)CC=C[C@H]1C -0.906
CON=CC[C@@H]1C=C[C@H](OC(C)=O)[C@@H](COC(C)=O)O1 0.0851
CC(C)CON=C1C[C@@H](O)[C@@H](O)[C@@H]2[C@@H]3C(=O)N(c4ccc(F)cc4F)C(=O)[C@@H]3CC[C@H]12 -1.13
CC(C)(C)N1C(=O)[C@H]2[C@H]3[C@H](O)[C@H](O)CC(=NOCc4ccccc4)[C@H]3CC[C@H]2C1=O -0.147
C[C@@H](c1ccccc1)N1C(=O)[C@H]2[C@H]3[C@H](O)[C@H](O)CC(=NOCc4ccccc4)[C@H]3CC[C@H]2C1=O -1.53
CCOC(=O)[C@H](Cc1ccccc1)NC(=O)CCC1CC(OC(=O)NCc2cccc3ccccc23)CC2(CCCC(COC(=O)NCC(c3ccccc3)c3ccccc3)O2)O1 (stereo partly drawn) 0.782
